Compound activity as filed in PubChem.
KB-V1 MDR tox: kills drug-selected multidrug resistant KB-V1 cells. KB-V1 MDR cells viability, CellTiter-Glo, 72 h. Potency, µM (highest dose often 46.1 µM), most hits filed as cytotoxic. 400,000 compounds, 3.4% hits. AID 1347076; note: potency is the fitted concentration of half-maximal effect; % is set by controls: 0 for no effect and ±100 for the full control effect; nearly all actives have a fitted effect of over 60% in size
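Potencies derive from concentration-effect curves fitted to normalized luminescence (CellTiter-Glo) of KB-V1 cells treated for 72 h at 37 degrees C in phenol-red-free DMEM containing 10% FBS.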
SW480 rerep: inducers of DNA re-replication in SW480 colon cancer cells; SW480 DNA re-replication, Hoechst DNA content imaging, 48 h; Potency, µM (top dose mostly 46.1 µM), without a hit: at the highest dose re-replication activation, most hits filed as activators; 340,000 compounds, 1.8% hits; note: potency is the fitted concentration of half-maximal effect; % of control where 0% means no effect; nearly all actives have a fitted effect of over 55% in size
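DNA re-replication was detected as more nuclei of elevated Hoechst intensity after 48 hr exposure to compound (23 nL pinned per well of 250 cells).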
KCNH2 3.1 block: inhibitors of human KCNH2 3.1 potassium channel isoform; U2OS KCNH2 3.1, thallium flux FluxOr; stronger effect = lower value; activity change, % (tested at about 1.8 µM); 340,000 compounds, 0.95% hits;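 active = maximum activity change below -70%; inconclusive = maximum activity change from -70% to -50%; inactive = maximum activity change above -50%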;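 note: thallium influx rate constant from kinetic fluorescence after stimulation buffer; % is set by controls: 0 for no effect and ±100 for the full control effect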
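FluxOr-based Tl+ influx in U2OS cells transduced with KCNH2 3.1 virus; rate constants normalized to DMSO controls.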
hERG WT inh: blocks the wildtype human KCNH2 potassium channel; Q12809; U2OS, BacMam KCNH2, thallium flux FluxOr; stronger effect = lower value; activity change, % at 1.84 µM; 340,000 compounds, 0.37% hits; AID 720551;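 active = maximum activity change below -70%; inconclusive = maximum activity change between -70% and -50%; inactive = maximum activity change above -50%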; note: % is set by controls: 0 for no effect and ±100 for the full control effect
Target sequence (Q12809 whole entry, looked up): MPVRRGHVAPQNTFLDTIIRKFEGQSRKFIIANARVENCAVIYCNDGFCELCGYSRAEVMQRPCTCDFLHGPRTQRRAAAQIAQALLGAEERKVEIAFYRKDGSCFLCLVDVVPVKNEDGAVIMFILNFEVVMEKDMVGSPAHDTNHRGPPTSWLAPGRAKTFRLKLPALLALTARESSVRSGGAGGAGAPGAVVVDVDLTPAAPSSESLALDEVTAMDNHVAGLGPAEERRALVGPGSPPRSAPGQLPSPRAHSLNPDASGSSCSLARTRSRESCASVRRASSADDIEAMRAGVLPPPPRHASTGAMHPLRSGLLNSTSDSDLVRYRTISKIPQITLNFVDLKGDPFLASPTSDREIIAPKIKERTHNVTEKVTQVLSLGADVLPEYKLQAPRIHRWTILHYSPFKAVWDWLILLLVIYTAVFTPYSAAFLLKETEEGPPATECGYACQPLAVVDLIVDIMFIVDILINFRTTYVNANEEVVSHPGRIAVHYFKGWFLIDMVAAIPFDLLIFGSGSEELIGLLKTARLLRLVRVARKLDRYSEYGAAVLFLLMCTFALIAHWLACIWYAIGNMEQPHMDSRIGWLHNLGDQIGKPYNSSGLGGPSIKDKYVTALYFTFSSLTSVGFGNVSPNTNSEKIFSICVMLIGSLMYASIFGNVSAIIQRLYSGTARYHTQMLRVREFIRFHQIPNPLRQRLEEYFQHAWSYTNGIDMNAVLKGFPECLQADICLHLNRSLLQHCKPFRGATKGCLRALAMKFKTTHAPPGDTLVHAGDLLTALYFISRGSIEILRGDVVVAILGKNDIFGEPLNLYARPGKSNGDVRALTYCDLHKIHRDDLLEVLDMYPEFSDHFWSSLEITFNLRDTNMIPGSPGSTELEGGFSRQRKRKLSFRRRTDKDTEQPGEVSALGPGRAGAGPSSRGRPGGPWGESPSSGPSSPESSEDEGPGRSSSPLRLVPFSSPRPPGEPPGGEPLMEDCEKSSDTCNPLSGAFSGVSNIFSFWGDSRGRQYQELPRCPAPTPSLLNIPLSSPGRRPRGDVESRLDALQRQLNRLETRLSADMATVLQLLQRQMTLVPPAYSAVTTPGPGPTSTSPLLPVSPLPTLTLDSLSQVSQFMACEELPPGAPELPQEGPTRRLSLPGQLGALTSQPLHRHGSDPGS
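U2OS cells were transduced with wild-type KCNH2 virus (2.03 x 10^8 / mL) for 4 h at room temperature, then cultured overnight at 37 C. Thallium flux was read with FluxOr dye. Rate constants were normalized to DMSO controls.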
MCF10A rerep: inducers of DNA re-replication in MCF 10A breast cells; MCF 10A DNA re-replication, Hoechst nuclear intensity, 48 h; Potency, µM (series often up to 46.1 µM), without a hit: at the highest dose activity, positive = re-replication, usual class: activators; 350,000 compounds, 2.9% hits; note: potency is the fitted concentration of half-maximal effect; % of control where 0% means no effect; nearly all actives have a fitted effect of over 50% in size
KB-3-1 cytotox: KB-3-1 parental cell cytotoxicity. KB-3-1 viability, CellTiter-Glo ATP luminescence, 72 h. Potency, µM (top dose mostly 46.1 µM), hits mostly cytotoxic. 400,000 compounds, 1.4% hits. AID 1347075; note: potency is the fitted concentration of half-maximal effect; % is set by controls: 0 for no effect and ±100 for the full control effect; nearly all actives have a fitted effect of over 60% in size
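Cytotoxicity in the drug-sensitive parental line KB-3-1 was scored as loss of CellTiter-Glo luminescence following 72 h incubation with compound. Values come from curve fitting of normalized concentration-response data.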
* marks the source's active call; other numbers are inactive results; i = inactive; ? = inconclusive; / = no result given. A selection: hits, their analogues and other compounds. The true share with any hit is near 7.6%. Unless noted, calls come from the whole dose curve; as a rule, active = well fitted curve in the direction sought with a large enough effect; inconclusive = small, poorly fitted or top-dose-only effect, or another doubt; inactive = no such curve, though single readings can be large; an effect the other way counts as inactive or inconclusive.

SMILES	KB-V1 MDR tox	SW480 rerep	KCNH2 3.1 block	hERG WT inh	MCF10A rerep	KB-3-1 cytotox
Nc1nonc1C(=O)NCCNS(=O)(=O)c1ccc(Br)cc1	i	5%	1	5	18µM*	i
COc1ccc(C2c3ccc(O)cc3Oc3ncn(CCN4CCOCC4)c(=N)c32)cc1OC (stereo not given)	i	-4%	-13	-1	-10%	i
O=c1c2cc(Br)ccc2nc(-c2cccc(C(F)(F)F)c2)n1O	2.3µM*	11%	2	3	?	2.9µM*
CCOC(=O)Cc1nnc(NC(=O)CSc2ccc(C)cc2)s1	i	1%	3	-6	8%	i
COc1ccc(CNC(=O)CCCn2nc(C)c3c(C)n(-c4ccccc4)nc3c2=O)cc1	i	-1%	-25	-8	8%	i
O=C(Nc1ccc(Br)cn1)C1CCCN1S(=O)(=O)c1ccccc1 (stereo not given)	i	-7%	-1	0	5%	?
COc1cccc(C(=O)OCC(=O)c2ccc(Br)s2)c1	i	-1%	7	14	2%	i
Cc1ccc(NC(=O)CSc2nnc3scc(-c4ccccc4)n23)cc1	i	/	/	/	/	i
N#Cc1ccc(C23CC4(C2)[C@H](CN(P(=O)(c2ccccc2)c2ccccc2)[C@@H]4c2ccccc2)C3c2ccc(Cl)nc2)cc1 (stereo not given in full)	?	4%	-33	-12	-31%	?
CC(=O)c1ccc(Nc2nc(C(C)N)cs2)cc1 (stereo not given)	i	/	/	/	/	i
Cc1ccc(NC(=O)Cn2c(=O)oc3cc(S(=O)(=O)N4CCC(C)CC4)ccc32)cc1C	?	?	0	-10	21µM*	?
CCOC(=O)c1cc(-c2ccccc2)sc1NC(=O)C(C)OC(=O)c1cccnc1OCC (stereo not given)	i	2.9µM*	10	4	?	i
Cc1cc(NC(=O)Cc2csc(-c3ccccc3)n2)ccc1Br	18µM*	-117%	1	3	4%	?
COc1cc([N+](=O)[O-])ccc1N/C=C/C(=O)c1cccs1	3.3µM*	-2%	-16	-23	23%	5.2µM*
Cn1c(=O)c2c(nc(Oc3cccc(Br)c3)n2C)n(C)c1=O	i	-56%	-5	-1	?	i
CC1(C(=O)NS(=O)(=O)c2ccccc2Cl)CCN1C(=O)C1(c2ccc(Cl)cc2)CCC1 (stereo not given)	i	/	/	/	/	i
COc1cccc(-c2cc3nc(-c4ccccc4)cc(=O)n3[nH]2)c1	4.6µM*	22%	6	5	?	5.8µM*
O=C(CSc1nnc(-c2cccnc2)o1)c1cc2ccccc2oc1=O	?	-8%	0	-1	?	i
COc1ccc(S(=O)(=O)/N=C2/C=CC(=O)C(C)=C2C)cc1	i	0%	-2	-4	?	i
Cc1ccc(Cl)cc1-n1ncc2c(NC3CCCCCC3)ncnc21	?	/	/	/	/	21µM*
COc1ccc(NC(=O)[C@H](COCc2ccccc2)NC(=O)OC(C)(C)C)cc1	5.2µM*	10%	12	2	5%	i
CCN(CC)CCCNC(=O)c1[nH]c2ccccc2c1Sc1ccc(Cl)cc1	i	25%	-111*	-127*	?	i
COc1ccc(C(C)=O)cc1Cn1c(C)c(C(=O)NCc2cccc(C(F)(F)F)c2)sc1=O	18µM*	/	/	/	/	?
CCSC1OC(C(COC(C)=O)OC(C)=O)C(OC(C)=O)C1NC(C)=S (stereo not given)	i	-4%	-11	-3	-6%	i
CC(=O)N1CCN(c2ccc(NCc3ccco3)cc2)CC1	i	17%	/	/	1%	i
SMILES	KB-V1 MDR tox	SW480 rerep	KCNH2 3.1 block	hERG WT inh	MCF10A rerep	KB-3-1 cytotox
C=C1C(=O)[C@@]23[C@H](O)C[C@@H]4C(C)(C)CC[C@H](O)[C@@]4(C)[C@@H]2CC[C@@H]1[C@H]3O	i	?	33	-1	0.52µM*	i
CC(=O)NS(=O)(=O)c1cccnc1Nc1cccc(Cl)c1	i	-5%	-14	2	-1%	i
COc1ccc2[nH]c3c(N4CCC(O)(c5cccc(C(F)(F)F)c5)CC4)ncnc3c2c1	18µM*	?	-16	6	?	13µM*
CC1CN(c2ccccn2)C(C)CN1C(=S)Nc1ccccc1 (stereo not given)	23µM*	-3%	/	8	-1%	i
CCn1c(/C=C/c2ccccc2Cl)nc2ccccc2c1=O	i	?	-22	-11	16µM*	i
CC(=O)c1sc(Nc2nc3ccc(F)cc3s2)nc1C	i	9.2µM*	16	7	?	i
CCOC(=O)C1=C(COC(=O)c2cc(S(=O)(=O)N(C)C)ccc2C)NC(=O)NC1C (stereo not given)	23µM*	-2%	-2	0	1%	i
CCOC(=O)c1cc2c(nc1C)-c1cc(Cl)cc(Cl)c1OC2O (stereo not given)	i	?	-20	/	18µM*	i
FC(F)(F)c1ccccc1Cc1c(-c2cccc(Br)c2)nc2ccc(Br)cn12	i	/	/	/	/	i
CCOC(=O)Cn1nnnc1C(C(C)C)N(Cc1cccs1)Cc1cc2cc(C)ccc2[nH]c1=O (stereo not given)	11µM*	-15%	-14	-2	?	?
COc1ccc(/C(C)=N/NC(=O)CNC(=O)/C=C\c2ccco2)cc1	?	6%	-14	8	9%	?
Cc1cccn2c(=O)c(C=C(C#N)C#N)c(N3CCN(c4cccc(Cl)c4)CC3)nc12	i	?	-6	5	?	i
COc1cccc(/C=N/NC(=O)c2oc3nc(-c4ccccc4)cc(-c4ccco4)c3c2N)c1	i	?	-7	-8	?	i
Cc1cc(C)cc(N(C(=O)c2nsc(Cl)c2Cl)C(C(=O)NC2CCCC2)c2ccc(O)cc2)c1 (stereo not given)	18µM*	?	0	-1	?	i
Oc1c(Cl)cc(Cl)cc1/C=N/Nc1ncc(Br)cn1	i	0.16µM*	1	-9	?	?
CCOC(=O)c1c(N2C(=O)Nc3cc(Cl)c(Cl)cc3N2O)sc2c1CCCCC2	i	0%	-7	3	2.3µM*	i
Cc1ccc2nc(-c3ccc(NC(=S)NCC(C)(C)CN(C)C)cc3)sc2c1	?	?	0	2	18µM*	i
CCN(CC)c1ccc(NC(=O)c2ccccc2Br)cc1S(=O)(=O)Nc1ccccc1OC	?	0%	-18	-15	10%	i
COc1ccc(NC(=O)C(=O)Nc2ccc3nc4n(c(=O)c3c2)CCCCC4)c(OC)c1	i	/	/	/	/	i
NC(=O)NC(=O)COC(=O)/C=C/c1cccc(Br)c1	i	-3%	-7	8	-2%	i
